Reference: PubChem BioAssay
Calls of active or inactive are those of the source. Unless noted, how the calls were made is not given here.

Experiments:
[1] = test system: XIP peptide (Xip251-270) binding; assay: small-molecule binders of XIP peptide, primary screen, biochemical, small-molecule microarray, fluorescence 635/667 nm, 0.1 µg/mL protein (AID 1182); settings: fluorescent protein binding, 635 nm, higher = more signal, called active from +8 up or from −8 down
XIP peptide (Xip251-270) = assay: small-molecule binders of XIP peptide, primary screen, biochemical, small-molecule microarray, fluorescence 635/667 nm, 0.5 µg/mL protein (AID 1183); settings: small-molecule microarray binding, fluorescence 635 nm; higher = more signal
[2] = Plasmodium falciparum growth inhibition, primary screen, strain 3D7, DAPI fluorescence, 100 nL (AID 1184);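 further: parasites grown inside human red blood cells in medium with human serum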; settings: P. falciparum 3D7 growth, 3 d, higher = more signal
[3] = biological target: Homeobox protein Hox-A13 (Mus musculus) (UniProt Q62424); assay: inhibitors of HoxA13-DNA binding, primary screen, biochemical, fluorescence polarization, labeled oligonucleotide (AID 1185); settings: 15 min, higher = more signal, called active from +8 up or from −8 down
Chain of Homeobox protein Hox-A13 (Mus musculus) (Q62424 whole entry, looked up): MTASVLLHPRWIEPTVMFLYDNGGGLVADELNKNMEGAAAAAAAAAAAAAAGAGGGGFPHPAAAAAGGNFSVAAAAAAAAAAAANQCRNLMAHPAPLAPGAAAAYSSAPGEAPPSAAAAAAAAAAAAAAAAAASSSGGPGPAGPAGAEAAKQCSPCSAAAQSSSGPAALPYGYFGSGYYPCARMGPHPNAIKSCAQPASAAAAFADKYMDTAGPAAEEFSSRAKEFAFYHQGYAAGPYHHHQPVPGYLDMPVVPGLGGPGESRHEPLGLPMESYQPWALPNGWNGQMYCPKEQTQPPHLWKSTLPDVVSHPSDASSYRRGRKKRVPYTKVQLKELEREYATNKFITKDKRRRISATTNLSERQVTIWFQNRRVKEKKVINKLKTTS

[4] = inhibitors of hydroxyurea-induced Chk1 phosphorylation, primary screen, imaging, HeLa, phospho-Chk1 antibody, percent positive cells (AID 1186); settings: hydroxyurea-induced phospho-Chk1 immunofluorescence imaging, higher = more signal
[5] = inhibitors of hydroxyurea-induced Chk1 phosphorylation, primary screen, imaging, HeLa, phospho-Chk1 nuclear intensity (AID 1187); settings: hydroxyurea-induced phospho-Chk1 immunofluorescence imaging, higher = more signal

| Compound | composite z-score [1] | composite z-score (XIP peptide (Xip251-270)) | z-score [2] | z-score [3] | z-score [4] | z-score [5] |
| --- | --- | --- | --- | --- | --- | --- |
| CC(C)c1ccc(NN2C(C(O)c3ccccc3)C=CC3C(=O)N(c4ccccc4)C(=O)C32)cc1 (centres undefined) | 0.542 (inactive) | 0.602 | -0.164 | -1.36 (inactive) | -1.43 (inactive) | -1.77 (inactive) |
| O=C1N(Cc2ccccc2)Cc2ccccc2C[C@@]12COC(c1ccc(OCCCO)cc1)=N2 | 0.704 (inactive) | 0.311 | -2.08 | -4.67 (inactive) | -0.266 (inactive) | 0.273 (inactive) |
| CC(C)(C)OC(=O)CC[C@]1(C(N)=O)N=C(c2ccc(OCCCO)cc2)O[C@H]1c1ccccc1N=[N+]=[N-] | 0.466 (inactive) | 0.351 | 0.129 | -6.52 (inactive) | -0.373 (inactive) | -0.285 (inactive) |
| C=C(CCCC)C(=O)CC[C@@H](OC(C)=O)c1ccc(OCCO)cc1 | 0.386 (inactive) | 0.607 | -2.07 | -5.09 (inactive) | -0.266 (inactive) | -0.266 (inactive) |
| O=C1C2C=CC(C(O)C(c3ccccc3)c3ccccc3)N(Nc3ccccc3F)C2C(=O)N1c1ccccc1 (centres undefined) | 0.814 (inactive) | 0.768 | -0.373 | -2.65 (inactive) | 0.837 (inactive) | 0.29 (inactive) |
| Cc1ccc(S[C@]2(C(=O)NC3CC3)CC(=O)N(C3Cc4ccccc4C3)[C@@H]2c2ccc(CO)cc2I)cc1 | 0.406 (inactive) | 0.559 | -0.396 | -2.46 (inactive) | 0.586 (inactive) | 0.97 (inactive) |
| COC(=O)[C@@]1(Cc2ccc(OC)cc2)[C@H]2c3cc(C(=O)N(C)C)n(Cc4c(CO)[nH]cc(C)c4=O)c3C[C@H]2CN1C(=O)c1ccccc1 | -0.582 (inactive) | 0.349 | -0.116 | -3.64 (inactive) | 0.54 (inactive) | 0.376 (inactive) |
| COc1cc2c(cc1O)C(C)N(Cc1sc3ccccc3c1Cl)CC2 (centres undefined) | -0.173 (inactive) | 0.547 | -1.37 | -3.39 (inactive) | -0.632 (inactive) | -0.817 (inactive) |
| COCCCNC(=O)[C@@]1(c2ccc([N+](=O)[O-])cc2)CC(=O)N(C2CCCCC2)[C@@H]1c1ccc(CO)cc1I | 0.266 (inactive) | 0.728 | -0.768 | -4.5 (inactive) | 0.237 (inactive) | 0.36 (inactive) |
| [N-]=[N+]=NCc1ccccc1[C@H]1OC(c2ccc(OCCCO)cc2)=N[C@@]1(CCS(=O)(=O)c1ccccc1)C(=O)NCCN1CCOCC1 | -0.0093 (inactive) | 0.816 | -2.35 | -2.67 (inactive) | -0.0238 (inactive) | -0.0229 (inactive) |
| CC(C)(C)OC(=O)CC[C@@]1(C(N)=O)N=C(c2ccc(OCCCO)cc2)O[C@@H]1c1ccccc1CN=[N+]=[N-] | -0.015 (inactive) | 0.297 | 1.1 | -4.71 (inactive) | 0.3 (inactive) | 0.317 (inactive) |
| C=CC[C@]1(C(=O)NCCN2CCOCC2)N=C(c2ccc(OCCCO)cc2)O[C@H]1c1ccccc1 | 0.212 (inactive) | 0.492 | -0.188 | -6.22 (inactive) | -0.116 (inactive) | 0.106 (inactive) |
| N#Cc1ccc(NN2C(C(O)c3ccc(B(O)O)cc3)C=CC3CN(c4ccccc4)C(=O)C32)cc1 (centres undefined) | -0.0004 (inactive) | 0.658 | -0.0223 | -2.55 (inactive) | -1.03 (inactive) | -0.622 (inactive) |
| CCCCC(=C=CC[C@H](O)c1cccc(OCCO)c1)C[C@H](O)c1cc(Cl)cc(Cl)c1O | 0.878 (inactive) | 0.592 | -1.16 | -4.28 (inactive) | -0.755 (inactive) | 0.0773 (inactive) |
| C=C[C@H](OC)[C@@H](O)c1ccc(OC)c(O)c1 | -1.51 (inactive) | 1.1 | -0.874 | -1.36 (inactive) | 0.171 (inactive) | 0.705 (inactive) |
| CCCCCN1CC=CC23O[C@@H]4/C=C\CCCOC(=O)C4[C@H]2C(=O)N(CCCCCO)[C@@H]3C1=O (some centres undefined) | 0.388 (inactive) | 0.199 | 0.0701 | -4.75 (inactive) | 0.726 (inactive) | 0.576 (inactive) |
| COc1cccc(C)c1NC(=O)O[C@H]1[C@H](OC(=O)Nc2ccccc2)[C@@H](OC(=O)Nc2ccccc2)[C@@H](OC)O[C@@H]1CO | 1.3 (inactive) | 0.912 | -2.57 | -4.95 (inactive) | -0.515 (inactive) | -0.515 (inactive) |

| Compound | composite z-score [1] | composite z-score (XIP peptide (Xip251-270)) | z-score [2] | z-score [3] | z-score [4] | z-score [5] |
| --- | --- | --- | --- | --- | --- | --- |
| C=C[C@@H](CO)NS(=O)(=O)c1ccc(Br)cc1 | -0.987 (inactive) | -1.58 | -0.345 | 0.553 (inactive) | -0.734 (inactive) | -0.695 (inactive) |
| COC(=O)C(CC#Cc1ccc2c(c1)[C@]1(C(=O)N2)[C@H](c2ccc(OCCO)cc2)N2[C@H](c3ccccc3)[C@H](c3ccccc3)OC(=O)[C@H]2[C@@H]1C(N)=O)C(=O)OC | 0.372 (inactive) | 0.657 | -0.983 | -1.34 (inactive) | -0.143 (inactive) | -0.303 (inactive) |
| COC(=O)[C@@]1(Cc2ccc(F)cc2)[C@H]2c3cc(C(=O)N(C)C)n(Cc4ccc(C(F)(F)F)nc4)c3C[C@H]2CN1C(=O)c1ccccc1 | 0.338 (inactive) | 0.64 | -1.68 | -3.87 (inactive) | 0.93 (inactive) | 0.563 (inactive) |
| COC(=O)[C@@]1(Cc2ccccc2)[C@H]2c3cc(C(=O)N(C)C)n(Cc4ccc(Cl)c(C(F)(F)F)c4)c3C[C@H]2CN1C(=O)c1ccccc1 | 0 (inactive) | 0.485 | -1.47 | -2.73 (inactive) | 0.435 (inactive) | 0.444 (inactive) |
| CC[C@@H](O[Si](C#C[Si](C(C)C)(C(C)C)C(C)C)(C(C)C)C(C)C)c1cn([C@H](CO)Cc2ccccc2)nn1 | -0.0433 (inactive) | 0.411 | -0.348 | -1.31 (inactive) | -0.058 (inactive) | -0.0008 (inactive) |
| COCCOC(=O)N1C(=O)[C@@]2(c3cc(C#CCC(C(=O)OC)C(=O)OC)ccc31)[C@H](c1ccc(O)cc1)N1[C@H](c3ccccc3)[C@H](c3ccccc3)OC(=O)[C@H]1[C@@H]2C(=O)N1CCc2cc(OC)c(OC)cc2C1 | 0.406 (inactive) | 0.803 | -2.15 | -1.37 (inactive) | -0.0407 (inactive) | 0.46 (inactive) |
| C[C@]1(C(=O)NCC(F)(F)F)c2ccccc2C(=O)N(Cc2cc(C(F)(F)F)cc(C(F)(F)F)c2)[C@H]1c1ccc(CO)cc1 | 0.0939 (inactive) | 0.21 | 0.528 | -3.48 (inactive) | -0.496 (inactive) | -0.308 (inactive) |
| COc1ccc([Si](C)(C)[C@H]2[C@H](CC(=O)N3CCC[C@H]3CO)O[C@@]3(C(=O)N(Cc4cccc(N5CCCCC5=O)c4)c4ccccc43)[C@@H]2C)cc1 | 2.57 (inactive) | 0.714 | -1.33 | -3.23 (inactive) | -0.319 (inactive) | 0.519 (inactive) |
| COc1ccc(CCNC(=O)[C@@]2(c3ccc([N+](=O)[O-])cc3)CC(=O)N(C3CCCCC3)[C@@H]2c2ccc(CO)cc2I)cc1 | 0.548 (inactive) | 0.671 | -1.96 | -3.27 (inactive) | 0.129 (inactive) | 0.294 (inactive) |
| CCOC(=O)C1=CCC(c2ccncc2)N(S(=O)(=O)c2ccc(C)cc2)C1 (centres undefined) | 0.373 (inactive) | 0.835 | -0.886 | -4.63 (inactive) | 0.0325 (inactive) | 0.104 (inactive) |
| C=CCNC(=O)[C@@H]1[C@H]2C(=O)O[C@H](c3ccccc3)[C@H](c3ccccc3)N2[C@H](c2ccc(OCCO)cc2)[C@@]12C(=O)N(C(=O)OCCOC)c1ccccc12 | 1.44 (inactive) | 0.718 | -0.643 | -3.58 (inactive) | -0.0546 (inactive) | 0.0358 (inactive) |
| CCOC(=O)C[C@H]1[C@H](OC(=O)Cc2ccc3c(c2)OCO3)[C@@H](NC(=O)CC(C)C)c2cc(OCCCO)ccc2N1C(=O)c1ccc2ccccc2n1 | 0.216 (inactive) | 0.784 | -2.04 | -4.65 (inactive) | -0.0615 (inactive) | 0.252 (inactive) |
| CCCCCCc1nc(-c2ccc(OC)nc2)c(C)c2c1[Si](C(C)C)(C(C)C)OC2 | -0.186 (inactive) | -0.7 | -2.14 | 0.384 (inactive) | -0.531 (inactive) | 0.0171 (inactive) |
| COC(=O)C1(CC(C)C)C=C2C(=C(C)C(=O)C2C)CN1 (centres undefined) | -0.583 (inactive) | 0.992 | 0.51 | -4.02 (inactive) | 0.886 (inactive) | 0.911 (inactive) |
| COc1cccc(C)c1NC(=O)O[C@H]1[C@H](OC(=O)Nc2ccccc2-c2ccccc2)[C@@H](OC(=O)Nc2ccccc2-c2ccccc2)[C@@H](OC)O[C@@H]1CO | 1.22 (inactive) | 0.89 | -2.26 | -3.57 (inactive) | 0.609 (inactive) | 0.604 (inactive) |
| O=C1O[C@H](c2ccccc2)[C@H](c2ccccc2)N2[C@H]1[C@@H](C(=O)O)[C@]1(C(=O)Nc3ccccc31)[C@H]2c1ccc(OCCO)cc1 | 1.13 (inactive) | 0.711 | -0.443 | -6.4 (inactive) | 0.618 (inactive) | 0.612 (inactive) |
| COc1ccc([Si](C)(C)[C@H]2[C@H](CC(=O)N3CCC[C@H]3CO)O[C@@]3(C(=O)N(C)c4c(Br)cc(C)cc43)[C@@H]2C)cc1 | 1.14 (inactive) | 0.341 | -1.56 | -5.84 (inactive) | 0.27 (inactive) | 0.523 (inactive) |
